The values below come from the antibiotic and cytotoxicity screens of Wong et al. (2023).

SMILES strings stand for the structures. The whole screen tested about 39,000 compounds, of which about 1,500 (3.8%) were called active. Shown is part of a subset that was picked to be rich in actives.

For the test, the system named is HSkMC (human skeletal muscle cells). As to the kind of experiment: cytotoxicity call (relative viability < 0.9). To be noted: 10 µM.
With `Cc1ccc(S(=O)(=O)Nc2ccc3c(c2)C(=O)N([C@@H](C)CO)C[C@@H](C)[C@H](CN(C)Cc2ccccc2)OCCCC[C@@H](C)O3)cc1`, the cytotoxicity call was “inactive”.

Regarding `C[C@@H]1CN([C@@H](C)CO)C(=O)c2cc(NC(=O)Nc3ccc(C(F)(F)F)cc3)ccc2O[C@H]1CN(C)Cc1ccccc1`, the cytotoxicity call is “active”.

For `C[C@@H]1CCCCO[C@@H](CN(C)C(=O)Nc2ccccc2)[C@H](C)CN([C@@H](C)CO)C(=O)c2cc(NC(=O)Nc3cccc4ccccc34)ccc2O1`, the cytotoxicity call was “inactive”.

Turning to `C[C@@H]1CCCCO[C@@H](CN(C)Cc2ccccc2)[C@H](C)CN([C@@H](C)CO)C(=O)c2cc(NC(=O)C3CCCCC3)ccc2O1`, the cytotoxicity call is “inactive”.

As for `C[C@@H]1CN([C@H](C)CO)C(=O)Cc2cc(NC(=O)Nc3cccc4ccccc34)ccc2O[C@@H]1CN(C)Cc1ccncc1`, the cytotoxicity call was “inactive”.

Consider `COc1ccc(NC(=O)Nc2cccc3c2O[C@@H](CN(C)Cc2ccc(Oc4ccccc4)cc2)[C@H](C)CN([C@H](C)CO)C3=O)cc1`, for which the cytotoxicity call was “inactive”.

With `C[C@@H]1CN([C@@H](C)CO)C(=O)c2cc(NC(=O)C3CCCCC3)ccc2O[C@@H](C)CCCCO[C@@H]1CN(C)C(=O)c1ccncc1`, the cytotoxicity call was “inactive”.

For the compound `Cc1ccc(S(=O)(=O)N(C)C[C@@H]2Oc3ccc(NS(=O)(=O)c4cccs4)cc3C(=O)N([C@@H](C)CO)C[C@@H]2C)cc1`, the cytotoxicity call is “inactive”.

On to `C[C@@H]1CN([C@H](C)CO)C(=O)c2cc(NC(=O)NC3CCCCC3)ccc2O[C@@H](C)CCCCO[C@H]1CN(C)C(=O)NC1CCCCC1`, for which the cytotoxicity call is “inactive”.

For the compound `CC(C)(C)c1cc(C(=O)NN)no1`, the cytotoxicity call was “inactive”.

On to `C[C@@H]1CCCCO[C@H](CN(C)Cc2ccc3c(c2)OCO3)[C@H](C)CN([C@@H](C)CO)C(=O)c2cc(NC(=O)Nc3cccc4ccccc34)ccc2O1`, for which the cytotoxicity call is “active”.

On to `O=C(C[C@@H]1C[C@H]2c3cc(NC(=O)Nc4ccc(C(F)(F)F)cc4)ccc3O[C@H]2[C@H](CO)O1)NCCc1ccccc1`, for which the cytotoxicity call was “active”.

Take `C[C@H](CO)N1C[C@H](C)[C@H](CN(C)CC2CCCCC2)Oc2ccc(NC(=O)Cn3cnnn3)cc2C1=O`: the cytotoxicity call is “inactive”.

Regarding `C[C@H]1CN([C@@H](C)CO)C(=O)Cc2cc(NC(=O)Nc3ccc(C(F)(F)F)cc3)ccc2O[C@@H]1CN(C)Cc1ccc(-c2ccccc2)cc1`, the cytotoxicity call was “active”.

`CC(C)CC#Cc1ccc2c(c1)O[C@@H](CN(C)C(=O)c1cnccn1)[C@@H](C)CN([C@H](C)CO)S2(=O)=O`: the cytotoxicity call was “inactive”.

For the compound `C[C@H]1CN([C@@H](C)CO)C(=O)c2ccccc2-c2ccccc2CO[C@H]1CN(C)Cc1ccc(Cl)c(Cl)c1`, the cytotoxicity call is “active”.

For `C[C@H]1CN([C@@H](C)CO)C(=O)c2cc(NC(=O)Nc3ccc(C(F)(F)F)cc3)ccc2O[C@H]1CN(C)Cc1ccccc1`, the cytotoxicity call is “active”.

For `COC1CC(OC2C(C)OC(OC3C(C)=CCC4CC(CC5(C=CC(C)C(C6CCCCC6)O5)O4)OC(=O)C4C=C(C)C(O)C5OCC(=CC=CC3C)C45O)CC2OC)OC(C)C1O` (stereo not drawn), the cytotoxicity call was “inactive”.

Regarding `C[C@@H]1CCCCO[C@H](CN(C)CC2CC2)[C@H](C)CN([C@H](C)CO)C(=O)c2cc(NC(=O)Nc3ccc(C(F)(F)F)cc3)ccc2O1`, the cytotoxicity call is “active”.

`C[C@@H]1CN([C@@H](C)CO)C(=O)c2cc(NC(=O)c3ccncc3)ccc2O[C@@H](C)CCCCO[C@H]1CN(C)C(=O)Nc1ccc2c(c1)OCO2`: the cytotoxicity call was “inactive”.

As to `Cc1noc(C)c1S(=O)(=O)Nc1ccc2c(c1)CC(=O)N([C@@H](C)CO)C[C@H](C)[C@H](CN(C)Cc1ccc(-c3ccccc3)cc1)O2`, the cytotoxicity call is “inactive”.

As for `C[C@H]1CN([C@@H](C)CO)C(=O)c2cc(NC(=O)Cn3cnnn3)ccc2O[C@@H]1CN(C)Cc1ccc(-c2ccccc2)cc1`, the cytotoxicity call was “inactive”.

For `C[C@@H]1CN([C@@H](C)CO)C(=O)c2cccc(NC(=O)C3CCCCC3)c2O[C@H]1CN(C)Cc1ccc(C(F)(F)F)cc1`, the cytotoxicity call was “inactive”.

As for `O=[N+]([O-])c1cc(N(CCO)CCO)ccc1NCCO`, the cytotoxicity call was “inactive”.

As to `C[C@]12C=CC(=O)N[C@@H]1CC[C@@H]1[C@@H]2CC[C@]2(C)[C@@H](C(=O)Nc3cc(C(F)(F)F)ccc3C(F)(F)F)CC[C@@H]12`, the cytotoxicity call is “inactive”.

Regarding `COCCN1CCO[C@@H]2CN(Cc3cnn(C)c3)C[C@@H]21`, the cytotoxicity call was “inactive”.

`CO[C@H]1CN(C)C(=O)c2cc(NC(=O)NC(C)C)ccc2OC[C@H](C)N(Cc2ccc(-c3ccccn3)cc2)C[C@@H]1C`: the cytotoxicity call is “inactive”.

Turning to `COC(=O)C12CC3(C(=O)OC)CC(C(=O)OC)(CC(C(=O)OC)(C1)C3=O)C2=O`, the cytotoxicity call is “inactive”.

Consider `CC(C)(C)C(=O)OCOP(=O)(OCOC(=O)C(C)(C)C)C(C)(Oc1ccc(O)cc1)P(=O)(OCOC(=O)C(C)(C)C)OCOC(=O)C(C)(C)C`, for which the cytotoxicity call was “inactive”.

Turning to `C[C@H]1CCCCO[C@H](CN(C)Cc2ccncc2)[C@@H](C)CN([C@@H](C)CO)C(=O)c2cc(NS(=O)(=O)c3ccc(Cl)cc3)ccc2O1`, the cytotoxicity call was “inactive”.

`C[C@H](CO)N1C[C@H](C)[C@@H](CN(C)S(=O)(=O)c2ccccc2)Oc2ccc(NS(=O)(=O)c3ccc(F)cc3)cc2CC1=O`: the cytotoxicity call is “inactive”.

On to `Cc1sc(Nc2ccccc2)nc1-c1ccc(Cl)cc1`, for which the cytotoxicity call is “inactive”.

As to `C[C@@H]1CCCCO[C@H](CN(C)Cc2ccc(Cl)c(Cl)c2)[C@@H](C)CN([C@@H](C)CO)C(=O)c2cc(NC(=O)Nc3ccc(C(F)(F)F)cc3)ccc2O1`, the cytotoxicity call was “inactive”.

Regarding `Cc1cc(C)c(N(Cc2ccccc2)S(=O)(=O)c2ccc(OCCNC(=O)c3cc4ccccc4o3)cc2)c(C(=O)NO)c1`, the cytotoxicity call was “active”.

As to `CCCCCCCCCCCCCCCCOP(=O)([O-])OCC[N+](C)(C)C`, the cytotoxicity call is “inactive”.

As for `CC(C)=CCc1c2c(c3occ(-c4ccc(O)c(O)c4)c(=O)c3c1O)C=CC(C)(C)O2`, the cytotoxicity call is “active”.

As for `CCCC#Cc1cnc2c(c1)C(=O)N([C@H](C)CO)C[C@H](C)[C@H](CN(C)C(=O)c1ccc3c(c1)OCO3)O2`, the cytotoxicity call is “inactive”.

As for `O=C(CCCN1CCC(O)(c2ccc(Br)cc2)CC1)c1ccc(F)cc1`, the cytotoxicity call is “inactive”.

As for `COc1ccc(S(=O)(=O)N[C@H]2C=C[C@@H](CC(=O)N3CCN(c4ccccc4)CC3)O[C@H]2CO)cc1`, the cytotoxicity call was “inactive”.

For `CN1CCCN=C1C=Cc1cccs1.O=C(O)c1cc2ccccc2c(Cc2c(O)c(C(=O)O)cc3ccccc23)c1O`, the cytotoxicity call was “inactive”.

For the compound `CC(C)NC(=O)Nc1ccc2c(c1)C(=O)N([C@@H](C)CO)C[C@H](C)[C@H](CN(C)Cc1ccc(C(=O)O)cc1)O2`, the cytotoxicity call is “inactive”.

As for `COc1ccc(C#Cc2ccc3c(c2)[C@]2(C(=O)N3)[C@H](C(=O)N3CCCCCCC3)[C@H]3C(=O)O[C@H](c4ccccc4)[C@H](c4ccccc4)N3[C@@H]2c2ccc(O)cc2)cc1`, the cytotoxicity call was “inactive”.

For the compound `CCN1CCO[C@@]2(O)C=CC(=O)C=C12`, the cytotoxicity call was “inactive”.

Take `Cc1ccc(S(=O)(=O)N(C)C[C@@H]2Oc3ncc(C#CC4(O)CCCC4)cc3C(=O)N([C@@H](C)CO)C[C@@H]2C)cc1`: the cytotoxicity call was “inactive”.

On to `C[C@H]1CN([C@@H](C)CO)C(=O)Cc2cc(NS(=O)(=O)c3ccccc3)ccc2O[C@H]1CN(C)Cc1ccc(-c2ccccc2)cc1`, for which the cytotoxicity call was “active”.

In the case of `CC=Cc1ccc2n(c1=O)C[C@H]1[C@H](CO)[C@@H](C(=O)NCCc3cn(C)cn3)N(C(=O)C3CC3)[C@@H]21`, the cytotoxicity call was “inactive”.

Turning to `O=C(C[C@H]1CC[C@H]2[C@@H](COC[C@@H](O)CN2S(=O)(=O)c2ccc(Cl)cc2)O1)NCC1CCCCC1`, the cytotoxicity call is “inactive”.

Take `O=C(N[C@H]1CCN(C(=O)c2cc(C(F)(F)F)cc(C(F)(F)F)c2)[C@H](Cc2ccc(Cl)cc2)C1)c1ccnc2ccccc12`: the cytotoxicity call was “active”.

For the compound `C[C@H](CO)N1C[C@H](C)[C@@H](CN(C)Cc2ccc(Oc3ccccc3)cc2)Oc2c(NC(=O)Nc3cccc4ccccc34)cccc2C1=O`, the cytotoxicity call was “active”.

`C[C@H]1CN([C@@H](C)CO)C(=O)Cc2cc(NC(=O)c3ccncc3)ccc2O[C@@H]1CN(C)S(=O)(=O)c1cn(C)cn1`: the cytotoxicity call was “inactive”.

Take `COC(=O)C1=C(C)NC(C)=C(C(=O)OC(C)(C)CN(C)CCC(c2ccccc2)c2ccccc2)[C@@H]1c1cccc([N+](=O)[O-])c1`: the cytotoxicity call was “active”.

Consider `CCN(CC)CCOc1ccc2c(c1)C(=O)c1cc(OCCN(CC)CC)ccc1-2`, for which the cytotoxicity call is “inactive”.

For `C[C@@H]1CN([C@H](C)CO)C(=O)Cc2cc(NC(=O)CCN3CCOCC3)ccc2O[C@H]1CN(C)S(=O)(=O)c1ccc(Cl)cc1`, the cytotoxicity call was “inactive”.

For the compound `COc1cc2c(cc1OC)-c1c(oc3c4c(ccc3c1=O)OC(C)(C)C=C4)CO2`, the cytotoxicity call was “inactive”.

For `C[C@@H]1CN([C@@H](C)CO)C(=O)c2c(c3ccccc3n2C)-c2ccccc2CO[C@H]1CN(C)Cc1ccc(-c2ccccc2)cc1`, the cytotoxicity call was “inactive”.

For `C[C@@H]1CCCCO[C@@H](CN(C)Cc2ccccc2)[C@H](C)CN([C@@H](C)CO)C(=O)c2cc(NC(=O)Nc3cccc4ccccc34)ccc2O1`, the cytotoxicity call is “inactive”.

As for `COc1ccc(CN(C)C[C@@H]2OCCCC[C@@H](C)Oc3ccc(NC(=O)Nc4cccc5ccccc45)cc3C(=O)N([C@H](C)CO)C[C@@H]2C)cc1`, the cytotoxicity call is “inactive”.

Consider `COc1ccc2c3c(n(c2c1)C)[C@H](CO)N(C[C@]13CCN(CC1)C(=O)c1ccccc1)C(=O)Nc1ccccc1F`, for which the cytotoxicity call was “active”.

With `C[C@@H]1CN([C@H](C)CO)C(=O)Cc2cc(NS(=O)(=O)c3ccc(F)cc3)ccc2O[C@H]1CN(C)Cc1ccc(-c2ccccc2)cc1`, the cytotoxicity call is “active”.
